# Assay results published in PubChem BioAssay (NCI).
# This is part of a sample that, as a whole, favours compounds with a hit. Of some 79,000 tested, about 15% had one in any assay. Values without a mark were called inactive. Active and inactive are the calls of the source. Rule as the data show it: active = growth inhibition above about 70%; inactive = the rest.
# Experiments:
# [1] = NCI Yeast Anticancer Drug Screen. Data for the rad50 strain (AID 155);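 also: 0% = growth of vehicle-only cultures of the same strain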; conditions: S. cerevisiae rad50 strain growth inhibition, stronger effect = higher value
# How it was run: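 Readout: growth inhibition relative to vehicle-treated cultures. Compound exposure was carried out in a genetically defined yeast strain deficient in DNA damage repair.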
# [2] = NCI Yeast Anticancer Drug Screen. Data for the mec2-1 strain (AID 157); conditions: S. cerevisiae mec2-1 strain, stronger effect = higher value
# How it was run: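 mec2-1 yeast strain, carrying an alteration in DNA damage repair or cell cycle control, was exposed to compounds; growth inhibition was measured relative to vehicle-treated controls.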
# [3] = NCI Yeast Anticancer Drug Screen. Data for the sgs1 mgt1 strain (AID 161);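 also: 0% = growth of cultures given vehicle only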; conditions: S. cerevisiae sgs1 mgt1 strain, stronger effect = higher value
# How it was run: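 Yeast cells carrying a defined DNA-repair defect were exposed to test compounds. Growth inhibition was measured relative to vehicle-treated controls.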
# [4] = NCI Yeast Anticancer Drug Screen. Data for the cln2 rad14 strain (AID 165);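 also: 0% = growth equal to vehicle treated cultures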; conditions: S. cerevisiae cln2 rad14 strain, stronger effect = higher value
# How it was run: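 Yeast carrying cln2 and rad14 alterations (cell cycle control and DNA damage repair) were exposed to compounds. Growth inhibition was measured against vehicle-treated controls.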
# [5] = NCI Yeast Anticancer Drug Screen. Data for the bub3 strain (AID 167); conditions: S. cerevisiae bub3 mutant strain, stronger effect = higher value
# How it was run: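 Readout: yeast growth inhibition, expressed relative to vehicle-only wells. The test organism is a mutant strain from a panel with lesions in DNA repair or checkpoint genes.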
# [6] = NCI Yeast Anticancer Drug Screen. Data for the mlh1 rad18 strain (AID 175); conditions: S. cerevisiae mlh1 rad18 strain growth inhibition, stronger effect = higher value
# How it was run: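 Growth inhibition of the yeast strain was measured after compound exposure and expressed relative to vehicle-treated controls. The strain carries defined defects in DNA damage repair.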
# [7] = at 5.0 µM (retest, dose inferred, filed as 0.5)
# [8] = at 50.0 µM (retest, dose inferred, filed as 5.0)
Compound,"growth inhibition [1, 7]","growth inhibition [1, 8]",growth inhibition ([1]; at 50.0 µM),"growth inhibition [2, 7]","growth inhibition [2, 8]",growth inhibition ([2]; at 50.0 µM),"growth inhibition [3, 7]","growth inhibition [3, 8]",growth inhibition ([3]; at 50.0 µM),"growth inhibition [4, 7]","growth inhibition [4, 8]",growth inhibition ([4]; at 50.0 µM),"growth inhibition [5, 7]","growth inhibition [5, 8]",growth inhibition ([5]; at 50.0 µM),"growth inhibition [6, 7]","growth inhibition [6, 8]",growth inhibition ([6]; at 50.0 µM)
O=[N+]([O-])c1cc(Cl)ccc1S(=O)(=O)c1ccccc1,-19%,75% (active),77.2% (active),-31%,30%,62.1%,-7%,57%,78.8% (active),22%,40%,47.5%,-13%,79% (active),76.6% (active),-25%,75% (active),79.7% (active)
O=CCCCc1cc2c(cc1Br)CCC2,0%,62%,60.9%,14%,62%,70.9% (active),11%,73% (active),64.2%,10%,82% (active),72.2% (active),23%,92% (active),77.5% (active),21%,91% (active),50.4%
CC(C)c1cc(C(C)C)c(Cl)c(Cl)c1O (tested in a mixture with another compound),1%,44%,99.3% (active),3%,100% (active),99.5% (active),6%,98% (active),99.5% (active),5%,73% (active),98.9% (active),0%,77% (active),87.5% (active),-1%,14%,84.5% (active)
ClC(Cl)(Cl)/C=C/c1cnc2ccccc2n1,2%,99% (active),15.6%,1%,99% (active),5.95%,1%,99% (active),49.3%,-3%,99% (active),-2%,-3%,99% (active),85.7% (active),3%,99% (active),30.2%
O=C1COCC(=O)OCCOCCSCCOCCO1,5%,11%,-4.6%,0%,5%,-1.2%,1%,1%,-7%,4%,41%,37.2%,-4%,4%,8.75%,8%,15%,7.75%
Oc1ccc(Cl)cc1Cc1cc(Cl)cc(Cc2cc(Cl)ccc2O)c1O,-1%,97% (active),96% (active),1%,98% (active),97.3% (active),4%,98% (active),97.5% (active),-12%,95% (active),96.5% (active),-17%,98% (active),96.7% (active),14%,97% (active),95.8% (active)
CCCCCCCC[N+](C)(CCCCCCCC)CCCCCCCC,51%,95% (active),90.5% (active),47%,91% (active),92.2% (active),98% (active),97% (active),93% (active),71% (active),98% (active),91.7% (active),96% (active),96% (active),91.7% (active),41%,98% (active),91.2% (active)
CCCCN(CCO)CCNc1ccc(C)c2sc3ccccc3c(=O)c12,17%,99% (active),99.7% (active),14%,99% (active),99.8% (active),29%,100% (active),99.6% (active),17%,99% (active),99.7% (active),24%,99% (active),99.6% (active),22%,99% (active),95.5% (active)
COC1=CC(=O)[C@H]2CC(C)=CC[C@]2(C)C1=O,-3%,2%,9.35%,1%,0%,6.55%,2%,0%,-4.75%,1%,-2%,84% (active),-1%,0%,3.35%,-1%,1%,15.1%
CC(C)CCCC(C)C1CCC2C3CC=C4CC(OC(=O)Nc5ccc(S(=O)(=O)c6ccc(F)cc6)cc5)CCC4(C)C3CCC12C (stereo not drawn),3%,2%,96.3% (active),1%,4%,98% (active),0%,0%,97.8% (active),3%,9%,51.5%,1%,-12%,96.7% (active),4%,-6%,96.4% (active)
c1ccc2c(c1)oc1cc3c(cc12)CCCN3,18%,97% (active),91.7% (active),19%,98% (active),10.3%,7%,98% (active),74.7% (active),3%,97% (active),4.4%,19%,98% (active),77.7% (active),18%,98% (active),43.5%
